Test results published in PubChem BioAssay (Tox21).
Results filed as inconclusive are left out. Calls of active or inactive are those of the source. Calls follow the shape of the dose curve; as a rule, active = well fitted curve in the direction sought with a large enough effect in the repeat runs; inconclusive = weak or mixed curves; inactive = no such curve, though single readings can be large; an effect the other way counts as inactive or inconclusive.
% is scaled to controls: 0 for no effect and ±100 for the full control effect; potency is read from the fitted curve at half-maximal effect.
Also: nearly all actives have a fitted effect of over 50% in size.

The molecules below were run against Voltage-gated inwardly rectifying potassium channel KCNH2 (Homo sapiens) (UniProt Q12809) (assay: Human Ether-a-go-go-Related Gene (hERG) channel small molecule antagonists: fluorescence cell-based qHTS assay (AID 1671200;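 as to activity change, negative = inhibition: hERG-expressing U2OS cells given a thallium stimulus after FluxOR II dye loading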)). Details: hERG-U2OS cells, FluxOR thallium flux fluorescence; series mostly up to 76.8 µM; activity change, negative = inhibition: at the top concentration.
Chain of Voltage-gated inwardly rectifying potassium channel KCNH2 (Homo sapiens) (Q12809 whole entry, looked up): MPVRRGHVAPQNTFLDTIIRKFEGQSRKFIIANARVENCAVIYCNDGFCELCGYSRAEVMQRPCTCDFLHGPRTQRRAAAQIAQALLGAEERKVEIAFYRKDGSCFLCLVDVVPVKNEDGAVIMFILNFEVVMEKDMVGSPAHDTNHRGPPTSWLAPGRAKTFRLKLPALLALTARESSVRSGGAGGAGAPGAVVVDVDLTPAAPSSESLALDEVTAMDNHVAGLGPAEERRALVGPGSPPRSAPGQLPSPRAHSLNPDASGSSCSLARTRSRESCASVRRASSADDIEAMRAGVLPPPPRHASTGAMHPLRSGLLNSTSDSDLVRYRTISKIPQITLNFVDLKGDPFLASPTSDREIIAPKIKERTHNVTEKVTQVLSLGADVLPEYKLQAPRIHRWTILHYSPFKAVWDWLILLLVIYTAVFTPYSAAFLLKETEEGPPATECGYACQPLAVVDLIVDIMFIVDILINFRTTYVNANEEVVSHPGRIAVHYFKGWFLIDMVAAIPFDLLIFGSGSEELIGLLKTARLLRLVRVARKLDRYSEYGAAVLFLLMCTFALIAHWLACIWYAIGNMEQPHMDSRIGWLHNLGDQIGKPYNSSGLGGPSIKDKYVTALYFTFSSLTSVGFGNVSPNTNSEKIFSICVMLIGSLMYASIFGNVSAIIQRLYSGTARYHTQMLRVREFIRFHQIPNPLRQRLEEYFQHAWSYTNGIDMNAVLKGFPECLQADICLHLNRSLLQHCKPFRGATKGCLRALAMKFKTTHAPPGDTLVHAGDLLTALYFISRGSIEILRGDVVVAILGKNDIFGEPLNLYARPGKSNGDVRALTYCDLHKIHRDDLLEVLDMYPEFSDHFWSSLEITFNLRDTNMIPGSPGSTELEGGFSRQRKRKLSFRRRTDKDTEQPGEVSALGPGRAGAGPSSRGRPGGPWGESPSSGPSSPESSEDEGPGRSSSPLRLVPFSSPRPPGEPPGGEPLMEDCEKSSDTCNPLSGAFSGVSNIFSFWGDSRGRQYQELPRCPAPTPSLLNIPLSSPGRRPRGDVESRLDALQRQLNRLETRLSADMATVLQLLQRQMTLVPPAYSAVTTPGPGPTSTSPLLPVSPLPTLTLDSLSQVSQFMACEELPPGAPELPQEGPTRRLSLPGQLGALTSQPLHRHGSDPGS
Procedure, shortened: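 U2OS cells expressing the channel were plated at 1000 cells/well, incubated overnight at 37 C, then loaded with FluxOR II thallium-sensitive dye for 1 h at room temperature in the dark, with a further 10 min at room temperature before stimulation.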
For `[Cl][Sc]([Cl])[Cl]`, the “activity change, negative = inhibition” value was 9.11% (inactive).
In the case of `C[C@H]1O[C@@H](O[C@H]2CC[C@@]3(C)[C@H](CC[C@@H]4[C@@H]3C[C@@H](O)[C@]3(C)[C@@H](C5=CC(=O)OC5)CC[C@]43O)C2)C[C@H](O)[C@@H]1O[C@H]1C[C@H](O)[C@H](O[C@H]2C[C@H](O)[C@H](O[C@@H]3O[C@H](CO)[C@@H](O)[C@H](O)[C@H]3O)[C@@H](C)O2)[C@@H](C)O1`, the “activity change, negative = inhibition” value is reported as -5.69% [at 35.3 µM] (inactive).
`Cc1ccc2n[nH]nc2c1` was tested, and the “activity change, negative = inhibition” value was 5.71% (inactive).
With `O=[N+]([O-])c1ccc(CO)cc1` the “activity change, negative = inhibition” value was 1.37% (inactive).
`c1ccc(-c2nc3ccccc3[nH]2)cc1` was tested, and the “activity change, negative = inhibition” value was -0.257% (inactive).
With `O=C(NCc1ncc(C(F)(F)F)cc1Cl)c1c(Cl)cccc1Cl` the “activity change, negative = inhibition” value was 1.63% (inactive).
With `CC(C)c1ccc2sc3ccccc3c(=O)c2c1` the “activity change, negative = inhibition” value was -16.3% (inactive).
For `Oc1cccc2c(O)cccc12`, the “activity change, negative = inhibition” value was -0.545% (inactive).
`C=CCc1cc(S(=O)(=O)c2ccc(O)c(CC=C)c2)ccc1O` was tested, and the “activity change, negative = inhibition” value was -4.92% (inactive).
With `CC1=CC[C@@H](C(C)(C)O)CC1` the “activity change, negative = inhibition” value was 0.321% (inactive).
For `COc1cc(C(C)C)ccc1C`, the activity change, negative = inhibition was -1.11% [at 15.8 µM] (inactive).
In the case of `O=C1OC(O)C(C(Cl)Cl)=C1Cl` (configuration not stated), the “activity change, negative = inhibition” value is reported as -11% (inactive).
In the case of `CCn1c2ccccc2c2ccccc21`, the “activity change, negative = inhibition” value is reported as 20.8% (inactive).
In the case of `C=COCCCC`, the “activity change, negative = inhibition” value is reported as 4.06% (inactive).
For `Nc1cccnc1N`, the “activity change, negative = inhibition” value was 0.761% (inactive).
In the case of `O=C(Nc1ccccc1)c1cc(Cl)ccc1O`, the “activity change, negative = inhibition” value is reported as -22.7% (inactive).
`S=C1NC=NC2N=CNC12` (configuration not stated) was tested, and the “activity change, negative = inhibition” value was 12.7% (inactive).
`COc1cc2ncnc(Nc3cccc(Cl)c3)c2cc1OC` was tested, and the activity change, negative = inhibition was 7% [at 15.8 µM] (inactive).
`CCc1cccc(C)c1N(C(=O)CS(=O)(=O)O)C(C)COC` (configuration not stated) was tested, and the “activity change, negative = inhibition” value was -2.74% (inactive).
In the case of `CCCC(C)C=O` (configuration not stated), the “activity change, negative = inhibition” value is reported as -0.411% (inactive).
`[Cl][Dy]([Cl])[Cl]` was tested, and the “activity change, negative = inhibition” value was -0.481% (inactive).
With `NCc1ccco1` the “activity change, negative = inhibition” value was 3.14% (inactive).
With `CCOC(=O)[C@H](C)O` the “activity change, negative = inhibition” value was 4.23% (inactive).
In the case of `CCCCCc1ccc(O)cc1`, the “activity change, negative = inhibition” value is reported as -6.76% (inactive).
In the case of `CCCOC(=O)c1ccc(O)cc1`, the “activity change, negative = inhibition” value is reported as 2% (inactive).
`CN(C[C@@H](CC[N+]12CCC(C3CCCCC3)(CC1)CC2)c1ccc(Cl)c(Cl)c1)C(=O)c1cc(C(F)(F)F)cc(C(F)(F)F)c1` was tested, and the “activity change, negative = inhibition” value was -13.9% (inactive).
With `C/C(=N\[Si](C)(C)C)O[Si](C)(C)C` the “activity change, negative = inhibition” value was -0.382% (inactive).
`Cn1c(=O)[nH]c2ncn(C)c2c1=O` was tested, and the “activity change, negative = inhibition” value was 8.41% (inactive).
For `CSc1ccc(O)cc1C`, the “activity change, negative = inhibition” value was -0.163% (inactive).
`C=C1CC[C@H]2O[C@]2(C)CC[C@@H]2[C@@H]1CC2(C)C` was tested, and the “activity change, negative = inhibition” value was -4% (inactive).
With `CCCCCCCCCCCC(=O)Cl` the “activity change, negative = inhibition” value was 5.8% (inactive).
With `CC(O)(c1ccc(Cl)cc1)c1ccc(Cl)cc1` the Potency was 49 µM (active).

These molecules were tested against Cytochrome P450 3A4 (Homo sapiens) (UniProt P08684) (assay: Cytochrome P450 Family 3 Subfamily A Member 4 (CYP3A4) small molecule antagonists: luciferase reporter qHTS assay (AID 1671201)). Details: P450-Glo CYP3A4 enzyme, luciferin luminescence, 1 h; series mostly up to 115 µM; activity change, negative = inhibition: at the top concentration.
Chain of Cytochrome P450 3A4 (Homo sapiens) (P08684 whole entry, looked up): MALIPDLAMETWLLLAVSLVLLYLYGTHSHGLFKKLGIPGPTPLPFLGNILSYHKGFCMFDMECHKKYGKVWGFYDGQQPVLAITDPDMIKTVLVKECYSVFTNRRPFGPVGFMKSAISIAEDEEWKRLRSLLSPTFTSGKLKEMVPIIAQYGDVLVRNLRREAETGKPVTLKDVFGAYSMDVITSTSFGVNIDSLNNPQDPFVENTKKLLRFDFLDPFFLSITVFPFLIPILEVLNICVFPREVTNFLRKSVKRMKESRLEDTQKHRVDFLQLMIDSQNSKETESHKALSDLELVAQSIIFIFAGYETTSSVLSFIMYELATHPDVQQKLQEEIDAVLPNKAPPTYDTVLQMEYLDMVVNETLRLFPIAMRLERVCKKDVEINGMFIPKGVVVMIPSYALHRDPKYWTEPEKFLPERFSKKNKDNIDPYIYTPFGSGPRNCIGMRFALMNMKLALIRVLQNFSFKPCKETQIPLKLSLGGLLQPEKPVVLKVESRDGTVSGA
Procedure, shortened: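 P450-Glo CYP3A4 system with proluciferin substrate; compounds preincubated 10 min RT with enzyme-substrate mix, then NADPH regeneration added for 1 h RT. Detection reagent 20 min, luminescence read as relative luminescence units.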
With `Cc1ccc2n[nH]nc2c1` the “activity change, negative = inhibition” value was 1.66% (inactive).
`O=[N+]([O-])c1ccc(CO)cc1` was tested, and the “activity change, negative = inhibition” value was 4.95% (inactive).
In the case of `C=CCc1cc(S(=O)(=O)c2ccc(O)c(CC=C)c2)ccc1O`, the Potency is reported as 28.3 µM (active).
With `CC1=CC[C@@H](C(C)(C)O)CC1` the “activity change, negative = inhibition” value was 0.677% (inactive).
With `COc1cc(C(C)C)ccc1C` the activity change, negative = inhibition was -0.0855% [at 23.6 µM] (inactive).
With `O=C1OC(O)C(C(Cl)Cl)=C1Cl` (configuration not stated) the “activity change, negative = inhibition” value was 12.6% (inactive).
`Nc1cccnc1N` was tested, and the “activity change, negative = inhibition” value was -11.9% (inactive).
For `S=C1NC=NC2N=CNC12` (configuration not stated), the “activity change, negative = inhibition” value was 41.3% (inactive).
`CCCC(C)C=O` (configuration not stated) was tested, and the “activity change, negative = inhibition” value was 4.94% (inactive).
In the case of `NCc1ccco1`, the “activity change, negative = inhibition” value is reported as -1.06% (inactive).
For `CCCCCc1ccc(O)cc1`, the “activity change, negative = inhibition” value was -15.4% (inactive).
With `C/C(=N\[Si](C)(C)C)O[Si](C)(C)C` the “activity change, negative = inhibition” value was 2.2% (inactive).
For `Cn1c(=O)[nH]c2ncn(C)c2c1=O`, the “activity change, negative = inhibition” value was -11% (inactive).
With `C=C1CC[C@H]2O[C@]2(C)CC[C@@H]2[C@@H]1CC2(C)C` the “activity change, negative = inhibition” value was -17.7% (inactive).
For `CCCCCCCCCCCC(=O)Cl`, the “activity change, negative = inhibition” value was 75.9% (inactive).
